Consider 98 molecules from PubChem BioAssay AID1626 (SRMLSC, 2009).

The whole screen tested about 220,000 compounds, of which about 2,000 (0.91%) were called active. Not shown: some 2% with an inconclusive outcome. Rule as the data show it: inconclusive = inhibition above about 80% without an active follow-up result; inactive = below that; test concentration not stated here. The list is a sample of the results. Entries with a potency or affinity are not part of this list.

This test in a line: M. tuberculosis H37Rv growth inhibitors, H37Rv strain (AID 1626).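 Also: bacteria incubated seven days before Alamar blue readout; 0% = bacteria only wells and 100% = bacteria with antibiotic wells.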 Conditions: stronger effect = higher value, concentration not given here.
For the molecule `Cc1c(C(=O)N/N=C/c2ccc(N3CCOCC3)cc2)nc2ccccn12`, the inhibition is 3.49% (inactive).

On to `CC(c1ccccc1)c1nnc(NC(=O)c2ccc3c(c2)OCO3)s1` (stereo not drawn), for which the inhibition was 6.54% (inactive).

As to `O=C(OCCN1C(=O)c2ccccc2C1=O)C1CCN(S(=O)(=O)c2cccs2)CC1`, the inhibition was -5.04% (inactive).

`CCCCNC(=O)N1CCN(C/C=C/c2ccccc2)CC1`: the inhibition is 5.68% (inactive).

Regarding `O=C(c1ccc(C(F)(F)F)cc1)N1CCCCC1`, the inhibition is -0.08% (inactive).

On to `Fc1cccc(NC(=S)NCc2cccnc2)c1`, for which the inhibition is 21.1% (inactive).

On to `O=c1c2cc(-c3ccccc3)sc2nc2n1N=C(c1ccccc1)CS2`, for which the inhibition is 10.6% (inactive).

Take `CCCCN(CCCC)Cc1cc2ccccc2c2c1COC2`: the inhibition was 4.07% (inactive).

Turning to `CCCn1c(NCCO)nc2ccccc21`, the inhibition is -2.95% (inactive).

For `CCCn1c(CNC(=O)c2ccccc2)nc2ccccc21`, the inhibition was -0.92% (inactive).

Consider `CCCn1c(NC(=S)Nc2ccccc2)nc2ccccc21`, for which the inhibition was 7.73% (inactive).

For `CCCn1c(Nc2ccccc2C)nc2ccccc21`, the inhibition was -8.39% (inactive).

With `CCn1c(C(C)NC(=O)c2cccs2)nc2ccccc21` (stereo not drawn), the inhibition is 2.83% (inactive).

For the molecule `CCn1c(CCCNC(=O)c2cccs2)nc2ccccc21`, the inhibition is -2.25% (inactive).

As for `CCCn1c(C(C)NC(=O)c2ccccc2)nc2ccccc21` (stereo not drawn), the inhibition is 0.32% (inactive).

In the case of `CCCn1c(Nc2nc3ccccc3n2C)nc2ccccc21`, the inhibition was 2.56% (inactive).

As to `Cc1onc(-c2ccccc2Cl)c1C(=O)N1C=CC(C(F)(F)Cl)=NCC1`, the inhibition was 1.09% (inactive).

With `O=C(NCc1ccc(Cl)cc1)c1cc(-c2cccs2)on1`, the inhibition was -1.76% (inactive).

For the molecule `Cc1cccc(SCC(=O)Nc2ccccc2[N+](=O)[O-])c1`, the inhibition was 7.5% (inactive).

As to `COc1ccc(N=C2S/C(=C\c3ccc(OCC(=O)O)cc3)C(=O)N2CCc2c[nH]c3ccccc23)cc1`, the inhibition is -4.37% (inactive).

Take `Cc1ccc(C)c(CN2C(=O)COc3ccc(C(=O)c4ccccc4C(=O)O)cc32)c1`: the inhibition is 15.8% (inactive).

As to `CCN(CC)S(=O)(=O)c1cccc(NC(=O)COC(=O)CNC(=O)c2cccc(F)c2)c1`, the inhibition was -4.29% (inactive).

Take `Cc1ccccc1NS(=O)(=O)c1cc(C(=O)NCc2ccco2)ccc1C`: the inhibition was -1.94% (inactive).

Consider `COc1cc(NC(=O)CSc2nnc(C)s2)cc(OC)c1OC`, for which the inhibition was 0.33% (inactive).

Take `CCn1c(NC(=O)Nc2ccccc2OC)nc2ccccc21`: the inhibition is 81.5% (inactive).

As to `CCn1cc(Cl)c(C(=O)Nc2nc3ccccc3n2CCN2CCCCC2)n1`, the inhibition was 3.91% (inactive).

Regarding `Cc1ccc(-c2nc(C(F)(F)F)cc(=O)[nH]2)cc1`, the inhibition is -0.92% (inactive).

Consider `CCOC(=O)c1c(NC(=O)c2nn(CC)cc2Br)c(C#N)cn1-c1ccccc1`, for which the inhibition is -6% (inactive).

For the molecule `COc1ccc(O)c(CN2CCCC(C(=O)c3ccccc3SC)C2)c1` (stereo not drawn), the inhibition was -3.14% (inactive).

For `CC(C)Oc1cccc(C(=O)C2CCCN(Cc3ccon3)C2)c1` (stereo not drawn), the inhibition was 5.09% (inactive).

As to `COc1ccc(OC)c(CN2CCCC(C(=O)c3ccccc3SC)C2)c1` (stereo not drawn), the inhibition was 5% (inactive).

Regarding `CCOC(=O)N1CCC(N2CCCC(C(=O)c3cc(C)c(OC)c(C)c3)C2)CC1` (stereo not drawn), the inhibition is -0.88% (inactive).

As for `Cc1ncc(CN2CCCC(C(=O)c3cccc(OC(C)C)c3)C2)s1` (stereo not drawn), the inhibition is -0.24% (inactive).

With `CCn1ccnc1CN1CCCC(C(=O)c2cc(C)c(OC)c(C)c2)C1` (stereo not drawn), the inhibition is 9.37% (inactive).

Turning to `CCOC(=O)N1CCC(N2CCCC(C(=O)c3cccc(OC)c3)C2)CC1` (stereo not drawn), the inhibition was 0.16% (inactive).

As for `CCn1ccnc1CN1CCCC(C(=O)c2ccc(OC)cc2OC)C1` (stereo not drawn), the inhibition is -1.43% (inactive).

As to `c1ccc(-c2cnc(SCCN3CCOCC3)n2CC2CCCO2)cc1` (stereo not drawn), the inhibition is 4.09% (inactive).

With `CCN(CC)C(=O)C(=O)c1cccn1-c1c(Cl)cccc1C#N`, the inhibition is -1.07% (inactive).

As for `NC(=O)c1cn(-c2ccccc2)nc1-c1cccnc1`, the inhibition is -9.42% (inactive).

Regarding `CC1CC(=O)N(CC(=O)NCc2ccco2)c2ccccc2S1` (stereo not drawn), the inhibition is -7.83% (inactive).

`O=C(CCc1nnc(CCc2c[nH]c3ccccc23)o1)NC1CCC1`: the inhibition was -2.04% (inactive).

Take `COc1ccc(NC(=O)c2ccccc2[N+](=O)[O-])cc1`: the inhibition is -5.35% (inactive).

In the case of `Cc1c(C(=O)NCCCn2ccnc2)oc2ccccc12`, the inhibition was 3% (inactive).

On to `CCc1ccc(/C=N/NC(=O)c2cc(C)on2)s1`, for which the inhibition was 4.86% (inactive).

Consider `CC(C)CCNC(=O)CCSCCC(=O)NCCC(C)C`, for which the inhibition is -5.9% (inactive).

For `COc1ccc(C(=O)C2CCCN(Cc3cnc(C)s3)C2)c(OC)c1` (stereo not drawn), the inhibition was 1.52% (inactive).

`COc1c(C)cc(C(=O)C2CCCN(Cc3ccccn3)C2)cc1C` (stereo not drawn): the inhibition is 52.1% (inactive).

Consider `COc1cccc(C(=O)C2CCCN(Cc3cccc(C)n3)C2)c1` (stereo not drawn), for which the inhibition was 6.54% (inactive).

With `COc1ccc(C(=O)C2CCCN(Cc3cnc(C)s3)C2)cc1OC` (stereo not drawn), the inhibition is -7.69% (inactive).

Consider `Cc1cccc(CN2CCCC(C(=O)c3ccc4c(c3)OCO4)C2)n1` (stereo not drawn), for which the inhibition was 9.77% (inactive).

As to `COc1ccc(C(=O)C2CCCN(Cc3cccc(C)n3)C2)c(OC)c1` (stereo not drawn), the inhibition is -9.04% (inactive).

On to `Cc1cccc(-n2ncc3c(Nc4ccc(F)cc4)ncnc32)c1`, for which the inhibition is 8.29% (inactive).

For the molecule `COc1ccc(N2C(=O)c3ccccc3S2(=O)=O)cc1`, the inhibition was -3.28% (inactive).

For the molecule `COc1ccc(CN2CN=C(Nc3nc4ccccc4s3)NC2)cc1`, the inhibition was -0.93% (inactive).

On to `CCNC(=S)N/N=C/c1ccc(OCCOc2ccccc2C)cc1`, for which the inhibition is -4.17% (inactive).

For `COC(=O)c1ccc(CNC(=O)COc2ccccc2Br)o1`, the inhibition is 5.3% (inactive).

As to `CC[n+]1ccccc1/C=C/Nc1ccccc1`, the inhibition is -7.49% (inactive).

As for `O=C(CSc1nccc(=O)[nH]1)Nc1ccc2c(c1)OCCO2`, the inhibition was 31.1% (inactive).

In the case of `O=C(CSc1nccc(=O)[nH]1)Nc1ccc(F)c(Cl)c1`, the inhibition is -0.08% (inactive).

With `S=c1[nH]nc(-c2ccncc2)n1/N=C/C(Cl)=C\c1ccccc1`, the inhibition is 6.36% (inactive).

As for `COc1cc(CNc2ncn[nH]2)ccc1OCc1cccc(C)c1`, the inhibition was 5.16% (inactive).

`COc1ccc(O)c(C(=O)c2cnc3c(c2)CN(C)C(=O)N3)c1`: the inhibition was -1.06% (inactive).

Regarding `CC1(C)CC(NC(=O)c2ccccn2)CC(C)(C)N1O`, the inhibition is 1.26% (inactive).

Regarding `S=C1NCCNC(=S)NCCOCCOCCOCCN1`, the inhibition is -1.99% (inactive).

As for `Cc1cc(NCCCN2CCOCC2)n2ncc(-c3ccccc3)c2n1`, the inhibition was 7.39% (inactive).

Regarding `CC(C)(C)c1cc(-n2ccnc2)n2ncc(-c3ccc(Cl)cc3)c2n1`, the inhibition was 6.96% (inactive).

As for `Clc1ccc(-n2ncc3c(NCCCn4ccnc4)ncnc32)cc1`, the inhibition was -5.48% (inactive).

For the molecule `Cc1cc(NCCCn2ccnc2)n2ncc(-c3ccccc3)c2n1`, the inhibition was 18.5% (inactive).

Regarding `COC(=O)c1cc(Br)c(=O)n(CCC2=CCCCC2)c1`, the inhibition was -7.27% (inactive).

In the case of `O=C(NC(=S)Nc1ccc(CN2CCOCC2)cc1)c1ccco1`, the inhibition is -0.41% (inactive).

With `COc1ccc(-c2[nH]ncc2CN2CCC(N3CCSCC3)CC2)c(F)c1`, the inhibition is -0.36% (inactive).

For the molecule `Cc1ccc(-c2nn(-c3ccccc3)cc2/C=N/NC(=O)c2ccc(Br)o2)cc1`, the inhibition was 0.66% (inactive).

Take `Clc1ccc(Cl)c(OCCCCNCc2ccccc2)c1`: the inhibition was 11.2% (inactive).

For `Clc1cc(Br)ccc1OCCCNCc1ccccc1`, the inhibition was 23% (inactive).

Turning to `Cc1ccc(C)c(OCCCC(=O)Nc2ccc(N3CCOCC3)cc2)c1`, the inhibition is -9.52% (inactive).

Turning to `Cn1c(SCC(=O)N2CCOCC2)nnc1-c1cnccn1`, the inhibition was -10.3% (inactive).

`CCCCOc1ccc(C(=O)Nc2cc(C)c(OCC(=O)N3CCOCC3)c(C)c2)cc1`: the inhibition is -1.36% (inactive).

As for `CCC(C)[C@H](N)c1nnc(SCC(=O)c2ccc(Cl)cc2)o1` (stereo partly drawn), the inhibition is -1.21% (inactive).

As for `Cn1c(SCCCC(=O)c2ccc(F)cc2)nnc1-c1ccncc1`, the inhibition is 5.49% (inactive).

Regarding `CC1=C(CCN2CCN(C(C)C)C(CCO)C2)C(C)(C)CCC1` (stereo not drawn), the inhibition is 1.16% (inactive).

`CC1=C(CCN2CCN(C3CCCC3)C(CCO)C2)C(C)(C)CCC1` (stereo not drawn): the inhibition was 3.37% (inactive).

Take `CC1(C)Oc2ccc3ccc(=O)oc3c2/C(=C/Nc2ccccn2)C1=O`: the inhibition was -6.19% (inactive).

Turning to `COc1ccc(OC)c(CCNC(=O)C(=O)Nc2ccc3nc4n(c(=O)c3c2)CCCCC4)c1`, the inhibition was 9.2% (inactive).

On to `COc1ccc(-c2csc(/C(C#N)=C/Nc3ccc4c(c3)OCCO4)n2)cc1`, for which the inhibition was 5.83% (inactive).

On to `COc1cc2c(cc1N/C=C(\C#N)c1nc(-c3ccc(F)cc3)cs1)oc1ccccc12`, for which the inhibition was 5.47% (inactive).

Consider `CCN(CC)CCOC(=O)c1cccc(OC)c1`, for which the inhibition was -3.6% (inactive).

In the case of `Cc1ccc(-c2csc(/C(C#N)=C/Nc3ccc4c(c3)OCCO4)n2)cc1`, the inhibition was -3.12% (inactive).

On to `N#C/C(=C\Nc1ccc2c(c1)OCCO2)c1nc(-c2ccccc2)cs1`, for which the inhibition was -0.56% (inactive).

For the molecule `COc1cccc(-c2csc(/C(C#N)=C/Nc3cc4oc5ccccc5c4cc3OC)n2)c1`, the inhibition is 6.75% (inactive).

Turning to `Cn1c(=O)c2c(ncn2CC(=O)OCC(=O)NCc2ccc(Cl)cc2)n(C)c1=O`, the inhibition is -4.25% (inactive).

With `CCOC(=O)CSC(CC)C(=O)Nc1nnc(CC)s1` (stereo not drawn), the inhibition was 8.43% (inactive).

For the molecule `Cc1cc(Cl)ccc1N(CC(=O)NCc1ccc2c(c1)OCO2)S(C)(=O)=O`, the inhibition was -3.37% (inactive).

Regarding `O=C(CCC(=O)c1cccs1)OCc1nc2ccccc2s1`, the inhibition is -8.64% (inactive).

Consider `CC[C@@H](CO)C1CC2NC3CC4(c5ccccc5N(C)[C@@H]24)C(O)C31` (stereo partly drawn), for which the inhibition is -2.7% (inactive).

For `COc1ccc(/C=N/N2C(=O)c3ccccc3C2=O)cc1`, the inhibition was 1.55% (inactive).

Take `CCCCCC(=O)Nc1nc(C)c(-c2csc(Nc3ccccc3OC)n2)s1`: the inhibition is 3.41% (inactive).

For the molecule `CCCCC(=O)Nc1nc(C)c(-c2csc(Nc3ccccc3OC)n2)s1`, the inhibition is 6.85% (inactive).

As to `CCN(CC)CCCN1C(=O)C(O)=C(C(=O)c2cc3ccccc3o2)C1c1ccccn1` (stereo not drawn), the inhibition was -1.65% (inactive).
